The values below come from the supplement of paper PMC11417369.

The full ranking holds about 25,000 sequences; the median of “ln(normalized median fluorescence intensity)” is about 7.1, and the highest 2% start at about 10. The sample as a whole holds a higher share of the highest values than the screen did.

For this assay, the system named is PfSIP2 AP2 domain 1 (GST-tagged). Briefly: gcPBM binding intensity (ln(normalized median fluorescence intensity)); higher = stronger DNA binding. Summed up: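 Binding intensity is the highest Masliner-normalised natural-log median intensity over replicate spots in either probe orientation. To obtain it, GST-tagged P. falciparum DNA-binding domains made in E. coli were incubated for 1 h on an Agilent 4 × 180k array of primer-extended double-stranded 36-bp intergenic genomic probes plus negative controls. Detection used Alexa488 anti-GST antibody with scanning at 488 nm.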
Consider ATTTATTTTAAATAAGTGCAAAATGGTTATAAATAA, for which the “gcPBM binding intensity (ln)” value was found to be 8.23.

Consider “AATTATATGAAATAAACACACATATGCAATATTGCA [CACACA_site6988]”, for which the “gcPBM binding intensity (ln)” value is 6.98.

In the case of ATATATTTTATATGTGTGCACTATATATATATATAT, the “gcPBM binding intensity (ln)” value is 10.2.

Regarding “TATAATAGTTCATAGGTGCAATATAATAAATTTATA [GTGCAC_site9573]”, the “gcPBM binding intensity (ln)” value worked out at 9.98.

On to TTAATTAATTTTTCAGTGCAAATAAAAAATATTTAA, for which the “gcPBM binding intensity (ln)” value was determined as 7.78.

In the case of TATGTATGTGCTTGTGCGCACCGATAATATAGCCAA, the “gcPBM binding intensity (ln)” value was determined as 9.96.

In the case of “ACGTAAACATGTAGAAGGCATTACACAATGGTATAC [TGCATGCA_negctrl_site512]”, the “gcPBM binding intensity (ln)” value amounted to 6.75.

“TATTGAATAAAATGCACACGCATGCGTTATTTATTA [CACACA_site3479]”: the “gcPBM binding intensity (ln)” value is 6.9.

Consider “AAAAAATTAACGAGTGCACACATATTTAGATAAAAT [CACACA_site8958]”, for which the “gcPBM binding intensity (ln)” value was 10.6.

Regarding “AATATATATATATGTGCACACATATATAATATGTAT [CACACA_site716]”, the “gcPBM binding intensity (ln)” value is 8.55.

As for “TGATTCTGTCATGGTGCACACCAGAACCATTATAAA [CACACA_site1965]”, the “gcPBM binding intensity (ln)” value turned out to be 11.9.

For “AAAATACATGGACACACACACACACCGATATATATA [CACACA_site5885]”, the “gcPBM binding intensity (ln)” value stood at 7.4.

“ACATTATGTCATAAATGTACACATACATATACATAC [XGTACX_site8998]”: the “gcPBM binding intensity (ln)” value is 7.11.

On to “TTTATATTTAAATATATATGAGAAAACACAAAATAT [TGCATGCA_negctrl_site211]”, for which the “gcPBM binding intensity (ln)” value worked out at 7.34.

As for “TTAAATAAAAGGTTTAGTACTTAAAATAAGAAATGA [XGTACX_site6341]”, the “gcPBM binding intensity (ln)” value stood at 6.91.

Turning to “ACATTTAAAATTTATGCATGTGGTGTTTTGTATATA [TGCATGCA_site534]”, the “gcPBM binding intensity (ln)” value is 7.26.

“AAATAAATAAATATACGTACATATATATAATATATA [XGTACX_site5124]”: the “gcPBM binding intensity (ln)” value worked out at 7.23.

On to “GTATAATTATGTGCACGTACATATTTTATTATATAT [XGTACX_site8586]”, for which the “gcPBM binding intensity (ln)” value amounted to 9.21.

As to “ATATATTTTATATAGTGTACTTTAATTTTTTTTTTT [XGTACX_site5550]”, the “gcPBM binding intensity (ln)” value came to 6.83.

On to “AAAAAAAAAAAGAACACACACAGTGCACATTCGGTG [CACACA_site788]”, for which the “gcPBM binding intensity (ln)” value was 10.3.

“TACGTTATGTTGAATAGTACAATTTGGTGAACAGGT [XGTACX_site1729]”: the “gcPBM binding intensity (ln)” value came out at 7.51.

For “TCTGTAAATACGTGCACACACAAATCACAAATGTGA [CACACA_site330]”, the “gcPBM binding intensity (ln)” value amounted to 9.89.

As for “ACGAAAAGATATATATGTACATATATTAAAAAAAAA [XGTACX_site1517]”, the “gcPBM binding intensity (ln)” value was determined as 7.01.

Take “TTTATTTGTGCATATACACACTTAAATATGTTTATT [CACACA_site7772]”: the “gcPBM binding intensity (ln)” value is 7.65.

With AATAAAAATAATATAGTGCATAATATAAGGAAAAAA, the “gcPBM binding intensity (ln)” value amounted to 9.36.

Turning to “TGGCTTATTCAGAAATGTACACATATAAATATATAT [XGTACX_site3765]”, the “gcPBM binding intensity (ln)” value was 7.11.

In the case of “ATTATCCATCAAAAGGTGCAAATTTTTAATTATAAA [GTGCAC_site9932]”, the “gcPBM binding intensity (ln)” value was 11.1.

Consider “GACATATTCCCCCCCACACACACACCCACATACATA [CACACA_site2302]”, for which the “gcPBM binding intensity (ln)” value was 9.81.

For TATTAATATATAGTAGTGCAATAAAGATATACTGAA, the “gcPBM binding intensity (ln)” value came to 8.3.

As to “AAAGAAATAAGGTGCACACATATACATATATATATA [CACACA_site429]”, the “gcPBM binding intensity (ln)” value is 11.9.

With TTGTATCCTTAATGCATGCACCAAATAACAAAAGTA, the “gcPBM binding intensity (ln)” value was 10.6.

For the sequence “TTGTTCATATTTTTTATTGTGTTAATATTTATAAAA [GTGCAC_negctrl_site423]”, the “gcPBM binding intensity (ln)” value turned out to be 7.28.

Consider “TCCTTTTGAACCCTTTTTCTCACAAGACCTTTATAT [TGCATGCA_negctrl_site413]”, for which the “gcPBM binding intensity (ln)” value was found to be 7.05.

As to “TAAAAATATTTTCATTGTACATATATATAAATATAT [XGTACX_site1123]”, the “gcPBM binding intensity (ln)” value was 6.97.

As for “TCCTAATATATGTATGCACACACAATATATACATAT [CACACA_site9111]”, the “gcPBM binding intensity (ln)” value stood at 7.36.

For “TTGCAATAATGTTGCACACTAAATAGTCATATATAA [CACACA_site263]”, the “gcPBM binding intensity (ln)” value was determined as 7.31.

Take “ATATATATATATATATGTACATATATTTGTAATGTC [XGTACX_site8074]”: the “gcPBM binding intensity (ln)” value was determined as 9.37.

“TAAATGTTTCTCAAAAGTACACATGTGATATTTCTT [XGTACX_site2065]”: the “gcPBM binding intensity (ln)” value amounted to 6.84.

For the sequence “ATATGTAGAAGTAATGCACACATATGTATATATATA [CACACA_site8796]”, the “gcPBM binding intensity (ln)” value came out at 8.38.

Take “AATAAATTGAAACACACACACACATATATATATATA [CACACA_site848]”: the “gcPBM binding intensity (ln)” value turned out to be 9.2.

In the case of TTATACAGGACAATAGTGCACATAAATATATGTATA, the “gcPBM binding intensity (ln)” value came to 10.6.

Take “TTATAAAGAATTAGGAGTACAAATGCATATATAATA [XGTACX_site6580]”: the “gcPBM binding intensity (ln)” value came to 7.3.

For “ATTAAAAAAAAAGAGCGTACAAATAATTACTTCTTT [XGTACX_site8262]”, the “gcPBM binding intensity (ln)” value is 6.83.

“GAAAAATTAAAAATAACACACACATATATATATTTA [CACACA_site8896]”: the “gcPBM binding intensity (ln)” value was found to be 6.98.

Regarding AGTGTTTTTTATAAAGTGCAATATAAAAACAAAATG, the “gcPBM binding intensity (ln)” value amounted to 8.59.

With “TCAGGAATATAAAGTGCACACATAATTTGGGGGCAA [CACACA_site7974]”, the “gcPBM binding intensity (ln)” value was 11.2.

For “CATTTGCACCCGCACACACACATAAAAAGAAAAATA [CACACA_site4350]”, the “gcPBM binding intensity (ln)” value came out at 11.6.

As to “TATATATTAAAAATAGTGCAAAATAATATATATATA [GTGCAC_site9716]”, the “gcPBM binding intensity (ln)” value is 8.84.

Turning to “AAACATAAATTTTATTGTACATTATATAGAATTTTC [XGTACX_site576]”, the “gcPBM binding intensity (ln)” value was found to be 6.81.

On to TTTTTTTGTTAAAAGGTGCTAATATATATAAGTGCT, for which the “gcPBM binding intensity (ln)” value is 9.03.

For “CATATTCCCCCCCACACACACACACCCATACATACC [CACACA_site2303]”, the “gcPBM binding intensity (ln)” value is 10.2.

As for TGCAAGCTTATATAGGTGCACATGTATACGTGTTCA, the “gcPBM binding intensity (ln)” value worked out at 11.3.

On to “AAATATAAACTCAGCACACAAACATATATATGTCAT [CACACA_site4004]”, for which the “gcPBM binding intensity (ln)” value was 6.91.

On to “TGCACAAAATTATGCACACACCTAAAATTAATTTTT [CACACA_site5596]”, for which the “gcPBM binding intensity (ln)” value amounted to 8.28.

Take “ATACTAACATTTTTTTGTACATATAACTATAAAATA [XGTACX_site1033]”: the “gcPBM binding intensity (ln)” value was found to be 7.32.

“TTAAAAAAATATAATACACACCAAAAATATGCACAT [CACACA_site5209]”: the “gcPBM binding intensity (ln)” value came to 9.27.

With “GTTAACAAATAATGCACACAAATGGATAAAATTATA [CACACA_site3725]”, the “gcPBM binding intensity (ln)” value is 7.68.

Regarding “TTTTTTGTTAAACCGGTGCATATAAATATATATATA [GTGCAC_site9989]”, the “gcPBM binding intensity (ln)” value was determined as 9.54.

As to “ACATATGGCACATATGTACACACGTATAGATAATAT [CACACA_site2024]”, the “gcPBM binding intensity (ln)” value came out at 7.19.

In the case of AAAAATAAAATGATGGTGCACATAAAGTATGGTTAC, the “gcPBM binding intensity (ln)” value turned out to be 11.3.

As for TATTTTTGGTTATGTGTGCACTATGAACAACAAAAT, the “gcPBM binding intensity (ln)” value is 10.5.

For the sequence “AATATATGGTTTCATGATATTAAATTCAAAATAATG [CACACA_negctrl_site318]”, the “gcPBM binding intensity (ln)” value was 6.75.

With “AAATATAATAATATATGTACATATATATATATATAT [XGTACX_site6980]”, the “gcPBM binding intensity (ln)” value was 9.73.

Regarding “TATATATATTTTATATGTACGTATGGAACAATATGA [XGTACX_site8167]”, the “gcPBM binding intensity (ln)” value was 7.38.

Take “ATCATATTTATGTTGGTGCATTATGCATGGATTTTA [GTGCAC_site9795]”: the “gcPBM binding intensity (ln)” value worked out at 9.92.

As for TATATATATATATATGTGCACATATTTATATGTTTT, the “gcPBM binding intensity (ln)” value came out at 9.47.
